ChEMBL document CHEMBL1157539, “Thousands of chemical starting points for antimalarial lead identification” (Nature, 2010)

The compounds below were run on Plasmodium falciparum (assay: GSK_TCMDC: Inhibition of Plasmodium falciparum 3D7 in whole red blood cells, using parasite LDH activity as an index of growth. Test compounds present at 2uM).
Format: functional

SMILES | Inhibition
COc1cc2nc(NCCc3ccccc3)nc(NCc3nccs3)c2cc1OC | 99%
CCOc1cccc(C(=O)Nc2cccc(CN3CCCN(Cc4cccc(O)c4)CC3)c2)c1.O=C(O)C(F)(F)F | 85%
Cc1[nH]c(C)c(-c2ccc(Oc3cccc(Cl)c3)cc2)c(=O)c1Br | 98%
CN(C)c1cc(NC(=O)Nc2ccc(SC(F)(F)F)cc2)c2ccccc2n1 | 100%
O=C(Nc1cc(C(F)(F)F)cc(C(F)(F)F)c1)NC(CCCN1CCC2(CC1)OCc1ccccc12)c1ccc(Cl)c(Cl)c1 (stereo unspecified) | 94%
CN1CCCC(CN2CCN(Cc3cccc(-c4cccc(-c5nc6ccccc6[nH]5)c4)c3)CC2)C1.O=C(O)C(F)(F)F (stereo unspecified) | 100%
NC1CCN(Cc2cccc(-c3ccc(-c4nc5ccccc5[nH]4)s3)c2)C1.O=C(O)C(F)(F)F (stereo unspecified) | 100%
CO/C(=C\C=C\c1cc2cc(Cl)c(Cl)cc2[nH]1)C(=O)Nc1ccc(NCCN(C)C)nc1.Cl | 93%
CCCNCc1ccc(-c2ccc(CN(C(=O)c3nn(-c4ccccc4)nc3C)C3CC3)cc2)nc1.O=C(O)C(F)(F)F | 100%
CCC(C)NC(=O)CN1CN(c2ccccc2)C2(CCN(C(=O)c3ccc4ccccc4c3)CC2)C1=O (stereo unspecified) | 95%
O=C(Nc1cccc(CN2CCCN(Cc3ccccc3)CC2)c1)c1ccc(Cl)c(Cl)c1.O=C(O)C(F)(F)F | 95%
COc1ccc(Nc2nccc(-c3ccc4ccnc(NCCCCN)c4c3)n2)cc1 | 95%
Cc1ccc2c(OCCN3CCC(Cc4ccc5c(c4)NC(=O)CO5)CC3)cc(F)cc2n1.Cl | 89%
CCCN(CCC)S(=O)(=O)c1ccc(C(=O)N2CCC(C(=O)OCC)CC2)cc1 | 98%
COc1ccccc1C1CCN(CCCCNC(=O)c2ccc(/C=C/c3cc(Cl)cc(Cl)c3)cc2)CC1 | 96%
Cc1cc(=NN=Cc2cccc(Cl)c2)c2cc(F)ccc2[nH]1 | 100%
CC(Cc1ccc(NC(=O)c2ccc(CC(C)NCc3ccc(Cl)c(Cl)c3)cc2)cc1)NCCc1cccc(Cl)c1 (stereo unspecified) | 92%
N=C1NC(=O)C(=Cc2cn(-c3ccccc3)nc2-c2cccc(S(=O)(=O)N3CCCC3)c2)S1 | 85%

SMILES | Inhibition
Cc1cc(C(F)(F)F)n2nc(C(=O)N(C)Cc3cncn3Cc3ccc(F)cc3)cc2n1 | 100%
NC1=NC(c2ccccc2)(c2ccccc2)C(=O)N1CC1CCC1.O=CO | 96%
Br.CN1C(=O)C(=O)N(CCCCCONC(=N)N)C1=S | 100%
Cc1noc(-c2ccc(N3CCC(C(=O)N4CCN(C(C)C)CC4)CC3)cc2)n1.Cl | 95%
FC(F)(F)c1cc(C(F)(F)F)c2cc(CNCCCNc3nc4ccccc4[nH]3)[nH]c2c1 | 100%
COc1ccc2nc(Nc3nc4cnccc4[nH]3)sc2c1 | 88%
CCN(CCCN1CCCCC1)c1cc(C)nc(Nc2cccc(C(F)(F)F)c2)n1.O=C(O)C(F)(F)F | 100%
Cn1nccc1C(=O)NCCNCc1ccc(-c2cccc(-c3nc4ccccc4[nH]3)c2)cc1.O=C(O)C(F)(F)F | 100%
COc1ccc(NC(=O)Nc2ccc(C)c(-c3ccc(C(=O)Nc4ccncc4)cc3)c2)cc1 | 99%
Cc1cccc2nc(C(=O)Nc3nc(CN4CCC(C)CC4)cs3)cn12 | 94%
Cc1nn(-c2ccccc2)nc1C(=O)NC1CCN(CCNC(=O)c2ccc(Cl)c(Cl)c2)CC1.O=C(O)C(F)(F)F | 89%
COc1ccc(S(=O)(=O)N(c2cc(Br)cc3c2OCC3)S(=O)(=O)c2ccc(OC)c(N3CCN(C)CC3)c2)cc1N1CCN(C)CC1 | 81%
O=C(Nc1ccc(OC2CCN(Cc3ccc(F)cc3)C2)cc1)c1ccco1.O=C(O)C(F)(F)F (stereo unspecified) | 88%
Cc1cc2[nH]c(-c3ccc(C(=O)NCCCN4CCN(c5cccc(Cl)c5)CC4)cc3F)nc2cc1Cl | 99%
COc1cccc(CN2Cc3ccccc3OC3(CCN(Cc4c[nH]c5cnccc45)CC3)C2)c1.O=C(O)C(F)(F)F | 83%
CN(C)CCOc1ccc2c(c1)OC(C)(C)C=C2c1cccc2ccccc12.Cl | 95%
COc1ccccc1N1CCN(CCCCNC(=O)c2ccc(NC(=O)c3cc4ccccc4o3)cc2)CC1 | 84%
O=C(CN1CCN(C(C(=O)Nc2cc(C(F)(F)F)ccc2Cl)c2ccccc2)CC1)NC1CC1 (stereo unspecified) | 95%
